The supplement of paper PMC10849652
Of roughly 7,900 targets only a part is listed; those with a hit were picked by preference. About 0.6% of all pairs of compound and target were hits. Unmarked numbers belong to inactive results.

Assays:
Assay in all cases: log2 fold change, soluble protein after heating vs DMSO (PISA); higher = thermal stabilisation; K562 cells, 10 uM, 30 min; active = over 0.2 and 3.5 SD of the protein, either way, in both replicates (recomputed)
IRAK-1-4 Inhibitor I = compound: C1COCCN1CCN2C3=CC=CC=C3N=C2NC(=O)C4=CC(=CC=C4)[N+](=O)[O-] [IRAK-1-4 Inhibitor I]
Procedure, shortened: (§1)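 K562 cells at 2×10^6 cells/mL were treated with 10 μM compound for 30 min. Aliquots were heated for 3 min across 48°C-58°C, pooled, and extracted in PBS with 0.5% NP-40 at 4°C; soluble protein was the supernatant after 21,000xg for 90 min. Soluble protein was quantified by TMTpro 16plex LC-MS/MS with channel sums equalised, and reported as log2 fold change in thermal stability against DMSO controls, with values from duplicates.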

ibrutinib = compound: C=CC(=O)N1CCC[C@@H](n2nc(-c3ccc(Oc4ccccc4)cc3)c3c(N)ncnc32)C1 [ibrutinib]
Procedure, shortened: as §1

[1] = compound: CC(=O)c1cnc2ccc(-c3cc(Cl)c(O)c(Cl)c3)nc2c1N[C@H]1CC[C@H](CN(C)C)CC1
Procedure, shortened: as §1

ralimetinib = compound: CC(C)(C)Cn1c(N)nc2ccc(-c3[nH]c(C(C)(C)C)nc3-c3ccc(F)cc3)nc21 [ralimetinib]
Procedure, shortened: as §1

[2] = compound: CC(C)(O)CC(=O)NCCn1ccc2ncnc(Nc3ccc(Oc4cccc(C(F)(F)F)c4)c(Cl)c3)c21
Procedure, shortened: as §1

[3] = compound: CC(C)C1=C2N=C(C=C(N2N=C1)NCC3=CC=CC=C3)NCCCCCCN
Procedure, shortened: as §1

[4] = compound: CC(C)C[C@@H](C=O)NC(=O)[C@H](CC(C)C)NC(=O)[C@H](CC(C)C)NC(=O)OCc1ccccc1
Procedure, shortened: as §1

pinometostat = compound: CC(C)N(C[C@H]1O[C@@H](n2cnc3c(N)ncnc32)[C@H](O)[C@@H]1O)[C@H]1C[C@@H](CCc2nc3cc(C(C)(C)C)ccc3[nH]2)C1 [pinometostat]
Procedure, shortened: as §1

[5] = compound: CC1=C(C(CC(=O)N1)C2=CC=C(C=C2)C(F)(F)F)C(=O)NC3=C(C=C4C(=C3)C=NN4)F
Procedure, shortened: as §1

[6] = compound: CC1=C(C2=C(C=C1)C(=O)C3=CC=CC=C3N2CCCN)C
Procedure, shortened: as §1

Chain of UniProt Q9UPN6 (Q9UPN6 whole entry, looked up): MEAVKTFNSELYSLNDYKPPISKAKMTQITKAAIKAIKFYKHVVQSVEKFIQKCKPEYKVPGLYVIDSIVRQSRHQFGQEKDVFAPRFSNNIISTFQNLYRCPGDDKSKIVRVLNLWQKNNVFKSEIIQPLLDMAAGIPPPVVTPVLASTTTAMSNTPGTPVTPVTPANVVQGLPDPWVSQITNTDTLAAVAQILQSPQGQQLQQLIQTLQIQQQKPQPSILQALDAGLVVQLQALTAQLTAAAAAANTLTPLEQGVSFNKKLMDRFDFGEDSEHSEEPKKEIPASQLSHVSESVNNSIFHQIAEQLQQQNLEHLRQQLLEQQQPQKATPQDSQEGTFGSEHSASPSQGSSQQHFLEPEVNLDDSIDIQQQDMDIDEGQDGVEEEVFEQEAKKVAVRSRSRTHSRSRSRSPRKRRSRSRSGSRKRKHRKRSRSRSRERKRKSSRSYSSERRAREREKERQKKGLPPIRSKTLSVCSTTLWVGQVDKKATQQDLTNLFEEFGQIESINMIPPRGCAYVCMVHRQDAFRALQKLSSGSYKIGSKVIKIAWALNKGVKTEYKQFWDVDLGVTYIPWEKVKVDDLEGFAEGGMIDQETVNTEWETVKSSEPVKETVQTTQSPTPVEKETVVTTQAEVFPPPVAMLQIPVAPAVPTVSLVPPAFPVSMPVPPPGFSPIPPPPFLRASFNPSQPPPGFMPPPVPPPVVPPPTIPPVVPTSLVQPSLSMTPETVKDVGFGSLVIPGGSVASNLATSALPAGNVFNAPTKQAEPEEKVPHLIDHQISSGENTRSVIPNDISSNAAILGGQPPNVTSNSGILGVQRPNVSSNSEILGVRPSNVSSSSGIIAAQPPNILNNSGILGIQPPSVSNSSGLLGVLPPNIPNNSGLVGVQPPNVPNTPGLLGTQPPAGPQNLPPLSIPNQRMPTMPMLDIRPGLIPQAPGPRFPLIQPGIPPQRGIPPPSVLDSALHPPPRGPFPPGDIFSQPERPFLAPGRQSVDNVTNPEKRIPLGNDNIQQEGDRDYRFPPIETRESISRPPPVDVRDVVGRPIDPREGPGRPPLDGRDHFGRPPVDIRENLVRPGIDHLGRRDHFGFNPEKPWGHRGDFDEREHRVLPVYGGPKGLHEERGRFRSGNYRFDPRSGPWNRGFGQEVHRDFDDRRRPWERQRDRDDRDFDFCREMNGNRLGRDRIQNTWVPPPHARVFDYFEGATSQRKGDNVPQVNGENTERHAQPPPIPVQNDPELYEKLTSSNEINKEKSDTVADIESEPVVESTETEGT
Chain of UniProt Q5VZM2 (Q5VZM2 whole entry, looked up): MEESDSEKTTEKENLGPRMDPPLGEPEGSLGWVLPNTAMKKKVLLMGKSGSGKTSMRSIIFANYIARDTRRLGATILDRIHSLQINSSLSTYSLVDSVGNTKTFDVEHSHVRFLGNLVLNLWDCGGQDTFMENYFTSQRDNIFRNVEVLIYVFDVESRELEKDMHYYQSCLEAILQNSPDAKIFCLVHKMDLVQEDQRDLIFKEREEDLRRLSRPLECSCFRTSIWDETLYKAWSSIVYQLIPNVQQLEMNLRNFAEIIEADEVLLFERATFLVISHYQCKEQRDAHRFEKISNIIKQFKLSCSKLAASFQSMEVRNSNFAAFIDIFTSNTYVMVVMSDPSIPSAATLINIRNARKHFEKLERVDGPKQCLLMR
Chain of UniProt O95059 (O95059 whole entry, looked up): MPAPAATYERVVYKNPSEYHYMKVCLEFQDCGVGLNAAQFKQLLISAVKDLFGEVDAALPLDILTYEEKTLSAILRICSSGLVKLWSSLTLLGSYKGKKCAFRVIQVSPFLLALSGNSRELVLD
Chain of UniProt Q9NRX5 (Q9NRX5 whole entry, looked up): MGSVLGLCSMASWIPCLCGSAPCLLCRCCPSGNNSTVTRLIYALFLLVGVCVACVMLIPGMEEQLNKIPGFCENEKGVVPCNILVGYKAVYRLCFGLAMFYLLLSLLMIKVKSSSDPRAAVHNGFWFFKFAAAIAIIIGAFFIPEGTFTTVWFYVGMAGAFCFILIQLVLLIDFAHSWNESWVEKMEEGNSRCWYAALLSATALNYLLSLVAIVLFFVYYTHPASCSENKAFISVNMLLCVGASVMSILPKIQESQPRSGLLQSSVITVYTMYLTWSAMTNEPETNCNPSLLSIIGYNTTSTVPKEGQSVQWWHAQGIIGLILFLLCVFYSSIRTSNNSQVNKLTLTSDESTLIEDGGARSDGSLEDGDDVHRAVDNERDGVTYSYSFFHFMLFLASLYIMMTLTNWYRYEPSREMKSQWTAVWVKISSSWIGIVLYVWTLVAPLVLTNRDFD
Chain of UniProt Q9GZR1 (Q9GZR1 whole entry, looked up): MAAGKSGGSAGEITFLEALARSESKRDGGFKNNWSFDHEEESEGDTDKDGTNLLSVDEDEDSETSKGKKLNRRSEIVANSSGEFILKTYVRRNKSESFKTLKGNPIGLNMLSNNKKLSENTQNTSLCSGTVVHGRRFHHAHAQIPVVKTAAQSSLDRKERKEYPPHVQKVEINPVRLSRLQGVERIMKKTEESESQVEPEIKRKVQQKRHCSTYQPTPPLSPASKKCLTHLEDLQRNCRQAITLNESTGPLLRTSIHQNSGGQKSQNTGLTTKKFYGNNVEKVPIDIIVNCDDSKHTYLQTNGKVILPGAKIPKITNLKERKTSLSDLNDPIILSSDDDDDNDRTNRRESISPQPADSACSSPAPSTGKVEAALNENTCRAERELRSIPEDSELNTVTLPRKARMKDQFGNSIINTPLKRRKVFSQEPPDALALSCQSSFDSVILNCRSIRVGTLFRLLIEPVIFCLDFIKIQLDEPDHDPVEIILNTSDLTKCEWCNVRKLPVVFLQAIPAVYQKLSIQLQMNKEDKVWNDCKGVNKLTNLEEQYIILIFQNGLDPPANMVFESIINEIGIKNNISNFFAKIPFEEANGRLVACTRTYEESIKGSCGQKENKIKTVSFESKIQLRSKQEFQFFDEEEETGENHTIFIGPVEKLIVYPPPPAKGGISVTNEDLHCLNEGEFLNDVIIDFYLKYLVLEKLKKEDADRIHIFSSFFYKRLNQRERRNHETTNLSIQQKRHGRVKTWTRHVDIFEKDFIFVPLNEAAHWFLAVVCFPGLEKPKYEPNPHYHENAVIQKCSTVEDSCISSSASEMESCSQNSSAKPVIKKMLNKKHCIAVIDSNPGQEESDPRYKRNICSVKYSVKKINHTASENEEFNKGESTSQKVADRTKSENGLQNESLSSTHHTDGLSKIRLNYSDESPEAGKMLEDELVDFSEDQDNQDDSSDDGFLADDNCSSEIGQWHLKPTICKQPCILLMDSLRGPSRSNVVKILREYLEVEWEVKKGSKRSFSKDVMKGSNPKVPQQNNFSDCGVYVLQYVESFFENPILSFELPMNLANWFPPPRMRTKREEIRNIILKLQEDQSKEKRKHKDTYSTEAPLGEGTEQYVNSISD
Chain of UniProt Q96I25 (Q96I25 whole entry, looked up): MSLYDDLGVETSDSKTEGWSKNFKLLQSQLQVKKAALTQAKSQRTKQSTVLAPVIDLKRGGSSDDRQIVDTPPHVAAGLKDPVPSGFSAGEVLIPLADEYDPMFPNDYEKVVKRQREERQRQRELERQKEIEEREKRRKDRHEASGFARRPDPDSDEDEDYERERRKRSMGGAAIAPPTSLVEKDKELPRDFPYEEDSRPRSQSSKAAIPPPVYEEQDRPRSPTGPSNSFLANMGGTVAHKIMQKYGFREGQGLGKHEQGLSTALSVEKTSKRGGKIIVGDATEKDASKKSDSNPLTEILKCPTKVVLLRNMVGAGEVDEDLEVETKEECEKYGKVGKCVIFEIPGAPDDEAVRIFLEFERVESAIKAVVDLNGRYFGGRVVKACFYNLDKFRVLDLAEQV
Chain of UniProt P40938 (P40938 whole entry, looked up): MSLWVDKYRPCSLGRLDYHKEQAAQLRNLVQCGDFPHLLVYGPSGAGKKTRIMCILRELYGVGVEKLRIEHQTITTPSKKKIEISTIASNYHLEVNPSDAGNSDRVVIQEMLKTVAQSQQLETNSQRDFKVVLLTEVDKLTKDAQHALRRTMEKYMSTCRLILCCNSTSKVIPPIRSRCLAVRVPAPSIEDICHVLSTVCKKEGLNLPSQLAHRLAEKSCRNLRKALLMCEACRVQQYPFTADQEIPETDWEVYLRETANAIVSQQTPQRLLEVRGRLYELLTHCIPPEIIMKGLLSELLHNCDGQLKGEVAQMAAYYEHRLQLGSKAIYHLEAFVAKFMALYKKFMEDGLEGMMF
Chain of UniProt Q8N0T1 (Q8N0T1 whole entry, looked up): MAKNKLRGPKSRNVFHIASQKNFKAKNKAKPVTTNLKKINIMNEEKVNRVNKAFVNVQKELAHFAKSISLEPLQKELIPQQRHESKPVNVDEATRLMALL
Chain of UniProt Q9UKM9 (Q9UKM9 whole entry, looked up): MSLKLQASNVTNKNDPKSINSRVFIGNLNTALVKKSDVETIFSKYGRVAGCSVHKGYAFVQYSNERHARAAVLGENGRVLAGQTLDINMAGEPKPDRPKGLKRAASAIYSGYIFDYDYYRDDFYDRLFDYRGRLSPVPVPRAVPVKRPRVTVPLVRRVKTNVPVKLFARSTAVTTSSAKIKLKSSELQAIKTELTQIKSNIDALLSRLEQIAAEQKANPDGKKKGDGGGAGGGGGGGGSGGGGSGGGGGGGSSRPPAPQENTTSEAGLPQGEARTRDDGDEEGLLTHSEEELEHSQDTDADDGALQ
Chain of UniProt Q9BUV8 (Q9BUV8 whole entry, looked up): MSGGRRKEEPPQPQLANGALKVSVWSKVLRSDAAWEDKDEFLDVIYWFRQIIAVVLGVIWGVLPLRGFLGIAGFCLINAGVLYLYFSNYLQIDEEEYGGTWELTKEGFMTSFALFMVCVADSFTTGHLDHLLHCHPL

Target | log2 fold change (IRAK-1-4 Inhibitor I) | log2 fold change (ibrutinib) | log2 fold change [1] | log2 fold change (ralimetinib) | log2 fold change [2] | log2 fold change [3] | log2 fold change [4] | log2 fold change (pinometostat) | log2 fold change [5] | log2 fold change [6]
RAD50 isoform 2 (UniProt Q92878) | -0.005 | -0.004 | -0.099 | -0.03 | -0.003 | -0.002 | -0.014 | -0.013 | -0.008 | 0.006
RRAGB (UniProt Q5VZM2) | 0.034 | 0.029 | 0.08 | 0.002 | -0.012 | -0.162 | 0.011 | 0.039 | -0.016 | 0.026
RAB3IL1 (UniProt E9PK89) | -0.012 | -0.021 | -0.006 | -0.018 | -0.127 | -0.032 | 0.006 | 0.017 | 0.08 | -0.005
SERINC1 (UniProt Q9NRX5) | 0 | 0.023 | 0 | -0.106 | -0.235 | -0.568 (active) | 0.095 | -0.022 | 0.038 | 0
RBIS (UniProt Q8N0T1) | -0.038 | 0.019 | -0.109 | -0.021 | 0.083 | -0.001 | 0.281 (active) | 0.044 | 0.066 | -0.478 (active)
SCAF8 isoform 2 (UniProt Q9UPN6) | 0.035 | -0.057 | -0.145 | -0.054 | -0.169 | -0.417 (active) | 0.23 | 0.065 | -0.05 | 0.138
RFC3 (UniProt P40938) | 0.003 | 0.025 | -0.101 | 0.021 | -0.087 | -0.012 | -0.047 | -0.057 | 0 | 0.09
RBM48 isoform 2 (UniProt Q5RL73) | 0.15 | 0.051 | -0.018 | 0.004 | 0.004 | 0.156 | -0.301 | 0.068 | -0.099 | -0.151
RPP14 (UniProt O95059) | -0.035 | 0.073 | -0.021 | 0.009 | 0.051 | -0.021 | 0 | 0.021 | 0.041 | -0.04
RBM17 (UniProt Q96I25) | -0.037 | 0.114 | -0.179 | 0.158 | -0.077 | -0.053 | 0.029 | 0.11 | -0.005 | 0.012
RAB5IF isoform 5 (UniProt Q9BUV8) | -0.082 | 0.031 | 0.048 | 0.3 | 0.021 | -0.187 | -0.143 | -0.105 | -0.12 | -0.036
SENP6 (UniProt Q9GZR1) | 0.005 | -0.018 | -0.063 | -0.031 | -0.058 | 0.094 | 0.043 | 0.004 | -0.028 | 0.057
RPS25 (UniProt P62851) | -0.08 | 0.01 | 0.069 | 0.073 | 0.033 | -0.028 | 0.054 | 0.184 | 0.006 | -0.533 (active)
RALY (UniProt Q9UKM9) | -0.315 | 0.001 | -0.21 | -0.029 | 0.055 | -0.101 | 0.083 | 0.129 | 0.068 | -0.311
SEC23A (UniProt Q15436) | 0.06 | 0 | 0.077 | 0.026 | -0.123 | -0.014 | -0.006 | -0.004 | 0.024 | 0.121
